FMDV antiviral = antivirals against foot and mouth disease virus; FMDV antiviral cell-based qHTS; Potency, µM (titrated, usually from 57.9 µM), most hits filed as inhibitors; 410,000 tested, 1.2% active; AID 1159524; calls by dose curve; tested in HEK293T cells; also: read-out not given here; nearly all actives have a fitted effect of over 45% in size
Marburg entry inh = Marburg virus entry inhibition. AID 540276. 300,000 tested, 1.8% active. Potency, µM (doses to about 37.8 µM), most hits filed as inhibitors. Marburg virus pseudotyped entry inhibition, cell reporter; calls by dose curve; tested in HEK293 cells
Vaccinia Venus = inhibitors of vaccinia virus (Venus reporter). Vaccinia virus Venus reporter expression, fluorescence. Potency, µM (highest dose often 36.5 µM), actives largely listed as inhibitors. 330,000 tested, 0.46% active. AID 720580; calls by dose curve; tested in A549 cells; also: nearly all actives have a fitted effect of over 30% in size
HCMV antiviral = inhibitors of human cytomegalovirus | activity change, negative = inhibition, % at 57.5 µM | AID 1259415 | HFF cells, HCMV-luciferase reporter, 72 h; active compounds read low | 410,000 tested, 4.5% active; in the data active = activity change below about -60%; inconclusive = no clear call, values can overlap the other calls; inactive = above about -39%
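After 16 h attachment at 37C, HFF cells received test compound and HCMV-luciferase (1 PFU/cell); reporter luminescence read 72 h later, data normalized against buffer-only and known inhibitor Salinomycin.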
VACV mCherry inh = vaccinia inhibition (mCherry reporter). Potency, µM (top dose mostly 36.5 µM), actives largely listed as inhibitors. Vaccinia virus mCherry reporter infection, fluorescence. 310,000 tested, 0.63% active; calls by dose curve; tested in A549 cells; also: nearly all actives have a fitted effect of over 35% in size
LASV entry inh = blocks Lassa virus binding to or entry into cells; 300,000 tested, 1.2% active; Potency, µM (series often up to 37.9 µM), hits mostly inhibitors; Lassa virus pseudotype entry inhibition, cell reporter; AID 540256; calls by dose curve; tested in HEK293 cells; also: nearly all actives have a fitted effect of over 50% in size
A number is an active result; – = inactive; ? = inconclusive; · = not tested or not shown; + = active, no number; ! = a repeat was not active; [ ] = remark or other dose. This is a sample that favours compounds with a hit; in the whole collection about 6.5% have one here.

SMILES	FMDV antiviral	Marburg entry inh	Vaccinia Venus	HCMV antiviral	VACV mCherry inh	LASV entry inh
Cn1c(=O)c2c(nc(CN3CCN(Cc4ccccc4)CC3)n2Cc2ccc(Cl)cc2)n(C)c1=O	–	–	?	-103	–	·
Cc1n[nH]c(C)c1CCc1nc2c3ccccc3nc(SCC(=O)Nc3ccccc3F)n2n1	–	?	?	-73	?	–
O=C(NC1CCCCCC1)C1CCN(C(=O)N2CCOc3ccccc32)CC1	–	·	–	–	–	–
C=C1C=C(C(F)F)n2ncc(C(=O)N3CCN(c4ccccn4)CC3)c2N1	·	·	–	·	–	·
COc1cc(-c2noc(C)c2C#Cc2ccc(N)cc2)cc(OC)c1OC	–	·	?	–	–	·
CCOC(=O)c1ccc(-n2c(CCC(=O)O)ccc2-c2ccc(Br)cc2)cc1	–	–	–	–	–	–
O=C(c1ccc2c(=O)n(Cc3ccc(Cl)cc3)c(=S)[nH]c2c1)N1CCCC1	–	·	·	–	·	·
OCCNCc1ccc(OCc2ccc(Cl)cc2Cl)cc1	–	?	–	?	–	–
C/C(=N\NC(=O)c1ccccc1F)c1ccc2c(c1)Nc1ccccc1S2	?	?	?	-69	?	?
CCC(=O)C1=C(c2ccc(F)cc2)N(C(=O)CC)n2cnnc2S1	–	·	–[7.34 µM]	-82	–[7.34 µM]	?
CC1Cc2ccccc2N1C(=O)NC1CC(=O)N(c2ccc3c(c2)OCCO3)C1 (stereo unspecified)	–	?	–	–	–	–
CC(=O)n1c(Cl)c(NC(=O)CCl)c2ccccc21	31.6µM	?	?	-98.3	10µM	?
Cc1ccc(S(=O)(=O)CCC(=O)OCC(=O)NC(=O)c2ccccc2)cc1	–	–	–	–	–	–
O=Nc1ccc2oc(=O)ccc2c1	·	12.6µM	·	·	·	?
CC1CCc2c(sc(NC(=O)Cn3cnc([N+](=O)[O-])n3)c2C(N)=O)C1 (stereo unspecified)	–	·	·	-62	·	·
CC(CN(C)C)CN1c2ccccc2CCc2ccccc21 (stereo unspecified)	?	13µM	?	?	–	?
O=C(NCC1(N2CCOCC2)CCCCC1)c1cnn(-c2nccc(-c3ccco3)n2)c1C1CC1	–	·	–	·	–	·
C[C@H]1CC[C@]2(NC1)O[C@H]1C[C@H]3[C@@H]4CC[C@H]5C[C@@H](O)CC[C@]5(C)[C@H]4CC[C@]3(C)[C@H]1[C@@H]2C	–	·	–	·	–	·
O=C(NCc1ccc(Cl)cc1)c1ccc2c(=O)n(CC3CCCO3)c(=S)[nH]c2c1 (stereo unspecified)	17.8µM	–	–	?	–	?
COC(=O)C1=C(C)N(Cc2ccccc2)C(=NCCc2ccccn2)NC1c1cccc(F)c1 (stereo unspecified)	·	–	·	·	·	·
Nc1ccc(/C=C/c2cc(Cl)nc3ccccc23)cc1	·	·	–	·	–	·
Cc1cccc(C(=O)NCCc2nc3ccccc3n2CCC(C)C)c1	–	?	–	–	–	–
CCOc1ccc(CCN2C(=O)C(=O)N([C@@H](CC(C)C)CN3CCC[C@H]3CN3C(=O)C(=O)NC[C@@H]3Cc3ccccc3)C[C@@H]2Cc2ccccc2)cc1	?	·	–	–	?	·
CC(=O)Nc1ccc(Nc2nc(-c3sc(NC(C)=O)nc3C)cs2)cc1	–	3.2µM	–	–	–	?
CC[C@@H]1CCCCN1c1nc(-c2ccncc2)nc2ccccc12	·	9.2µM	·	·	·	·
SMILES	FMDV antiviral	Marburg entry inh	Vaccinia Venus	HCMV antiviral	VACV mCherry inh	LASV entry inh
CCN1CCN(c2ccc(S(=O)(=O)N3CCCCC3)cc2NC(=O)/C=C/c2ccc(F)cc2)CC1	–	?	–	–	–	–
CCN(CC)CCN(Cc1cc2ccc(C)cc2[nH]c1=O)C(=S)Nc1ccccc1C(=O)OC	–	2µM	?	–	?	?
CCN(/C(N)=N/c1nc(C)cc(C)n1)c1ccccc1	–	–	–	–	–	–
CC(NC(=O)c1cccc(Nc2nc3ccccc3n3nnnc23)c1)c1ccccc1 (stereo unspecified)	?	·	10µM	-68	?	?
CC(C)Cc1nc(N2CCN(C(=O)c3ccco3)CC2)c(C#N)c2c1CCC2	25.1µM	?	–	–	–	?
CC(=O)N1CCN(c2c(F)c(F)c(C(F)(F)F)c(F)c2F)CC1	?	?	–	-61	–	–
Cc1ccc(Cl)cc1N1CCN(C(=O)c2ccc(CS(=O)(=O)c3ccc(Br)cc3)o2)CC1	?	?	–	-68	–	–
CCCCN(CC)CCNC(=O)c1cc2c(=O)n(C)c3ccccc3c2s1	–	7.9µM	–	–	?	?
Cc1c(-c2nc(-c3ccc(C(C)(C)C)cc3)no2)n(C)oc1=O	63µM	?	–	–	–	?
CCCC1=Nc2cc(C(=O)NC3CCCCC3)ccc2Sc2ccc(C)cc21	–	·	?	-91.1	?	?
CC(=O)Nc1ccc(S(=O)(=O)Nc2nccc(C)n2)cc1	–	·	·	–	·	·
[N-]=[N+]=Nc1ccc(C(=O)CSC[C@H](NC(=O)CC[C@H](N)C(=O)O)C(=O)NCC(=O)O)cc1	·	5.01µM	·	·	·	?
CCOC(=O)C1(Cc2ccccc2C(F)(F)F)CCN(C2CCSC2)CC1 (stereo unspecified)	–	–	–	?	–	–
Cc1ccc(OCC(=O)Nc2ccc(C(=O)Nc3ccccc3C(=O)O)cc2)cc1C	–	·	–	–	–	·
CC(=NNC(=S)N1CCN(c2ccccn2)CC1)c1ccccn1	–	?	–	–	–	–
COc1ccc(/C=N/Nc2nnc(C)n2N)cc1OC(C)=O	–	?	?	–	22µM	?
Cc1ccc(S(=O)(=O)NCCSc2nnnn2-c2cc(C)ccc2C)cc1	–	?	?	–	–	8.9µM
Cc1ccccc1CC1(CO)CCCN(Cc2ccc(C#CC(C)(C)O)cc2)C1 (stereo unspecified)	–	?	–	–	–	–
CCOC(=O)C1=CCN(S(=O)(=O)c2ccc(Br)cc2)C1c1cccc(Br)c1 (stereo unspecified)	·	·	·	–	·	·
O=C(c1ccccc1C(F)(F)F)N1CCOc2c(cc(-c3nc4ccccc4s3)cc2OC2CCOC2)C1 (stereo unspecified)	–	·	?	·	–	·
OC(c1ccccc1)(c1ccccc1)C1CCN(CCCOc2ccc(C(F)(F)F)cc2)CC1	·	·	·	-81	·	·
CCOC(=O)C1=C(COC(=O)CCOc2ccc(C)cc2)NC(=O)NC1C (stereo unspecified)	–	?	?	-69	?	?
CCOC(=O)c1c(C)[nH]c(C)c1S(=O)(=O)N1CCN(c2cc(Cl)ccc2C)CC1	–	·	–	-90	–	–
CC(NC(=O)/C(C#N)=C/c1ccc(Cl)c([N+](=O)[O-])c1)c1ccccc1 (stereo unspecified)	32µM	?	·	-100	·	?
COc1ccc(NC(=O)CSc2ncc3c(n2)-c2ccccc2N(Cc2ccc(C)cc2)S3(=O)=O)cc1Cl	–	?	–	–	–	–
CN(C)c1ccc2nc3ccc(=O)cc-3sc2c1	–	·	?	-78	–	·
CS(=O)(=O)c1ccc(C(=O)OCC(=O)NC(=O)NC2CCCCC2)cc1[N+](=O)[O-]	·	·	–	·	–	·
COc1ccc(N(CC(=O)NCCc2ccccc2)S(=O)(=O)c2ccc(OC)c(OC)c2)cc1	–	·	–	–	–	6.31µM
COc1ccc(C=CNC(=O)c2ccc(OC)cc2)cc1	·	–	·	·	·	·
CC(=O)OCCN1c2ccccc2Sc2cnccc21	–	·	–	?	–	·

Bioassay records (PubChem)
